Reference: PubChem BioAssay (NCATS)
Results filed as inconclusive are left out. A call without a number means that no potency is given here. Calls of active or inactive are those of the source. The call rests on the fitted dose curve; in most records, active means well fitted curve in the direction sought with a large enough effect; inconclusive means small, poorly fitted or top-dose-only effect, or another doubt; inactive means no such curve, though single readings can be large; an effect the other way counts as inactive or inconclusive.

Experiment: qHTS for Inhibitors of Plasmodium falciparum (HB3) proliferation (AID 504318); further: nearly all actives have a fitted effect of over 60% in size
Details: P. falciparum HB3 in erythrocytes, SYBR Green DNA, 72 h; series mostly up to 7.21 µM
Procedure, shortened: (§1)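 Parasite growth measured as SYBR Green DNA fluorescence (ex 485, em 535 nm) after overnight lysis following 72 h culture at 37 °C, 0.3% parasitemia, 2.5% hematocrit. Values normalized against DMSO and 0.29 uM artemisinin controls, with plate-stack correction.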
Potency means the concentration at half of the fitted maximal effect.

| Compound | Potency |
| --- | --- |
| CCN1C(=O)[C@@H]2[C@H]3[C@H](O)[C@H](O)CC(=NOCC[C@@H]4C=C[C@H](OC(C)=O)[C@@H](COC(C)=O)O4)[C@@H]3CC[C@H]2C1=O | inactive |
| CSc1nnc2c(n1)C[C@H](c1ccccc1)[C@@H](C)[C@@H](C(=O)N1CCCC1)C2 | inactive |
| CCN(CC)CCCN=C1NC(c2cccc(C(F)(F)F)c2)C(C(=O)OC)=C(C)N1CC (stereo not given) | inactive |
| CCCCC1=CC2=CC(=O)C(C)(OC(=O)c3cnc4ccccc4n3)C(=O)C2=CO1 (stereo not given) | inactive |
| COCCN1C=C2C(=O)C(C)(OC(=O)C3CCCC3)C(=O)C(c3ccccc3)=C2C=C1CCCC(=O)OC (stereo not given) | inactive |
| C#CCCOC(=O)N1C2=NC(C(=O)OC)=C(C(=O)OC)[C@@H]3N(C)c4ccccc4[C@]23C[C@H]1C(=O)OC | inactive |
| COC(=O)[C@H]1[C@@H](c2cccc(C(F)(F)F)c2)NC(=O)N(Cc2ccccc2)[C@@H]1C | inactive |
| O=C1c2ccccc2C(=O)N1CCCC[C@]12Cc3c(ccc4ccccc34)[C@H](O1)c1c(cc(-c3ccccc3)oc1=O)O2 | 536 nM (active) |
| COC(=O)N1C2CC3(C)C=C(C)OC1(C)C3c1ccccc12 (stereo not given) | inactive |
| CCCC[C@]12Cc3cc(C#N)ccc3[C@H](O1)c1c(c3ccccc3oc1=O)O2 | inactive |
| C=CC[C@@H]1C=C[C@H](ON=C[C@@H](C)[C@H](OCc2ccccc2)C(C)C)[C@H](CO)O1 | inactive |
| CCOC(=O)C(c1ccc(OC)c(OC)c1)C1c2ccccc2C=C(C)N1C(=O)OC (stereo not given) | inactive |
| C[C@@H]1[C@@H](c2ccccc2)Cc2nc3ccccc3nc2C[C@H]1C(=O)N1CCCC1 | inactive |
| Cc1noc(C)c1S(=O)(=O)N1CCc2nc(-c3ccccc3)c3c(c2C1)CO[C@@H](C)C3 | inactive |
| C=C(C(C)=O)C(O)c1ccc(Cl)cc1 (stereo not given) | inactive |
| COCCN1C(=O)NC(c2cccc(F)c2)C(C(=O)OC)=C1C (stereo not given) | inactive |
| C=CCOC(=O)NC(c1ccc(F)c(F)c1)C(C(=O)COC)C(=O)OC (stereo not given) | inactive |
| COCCN1C(=O)N[C@@H](c2cccc(C(F)(F)F)c2)[C@H](C(=O)OC)[C@H]1C | inactive |
| COC(=O)N(C=Cc1ccc(OC)cc1)CCc1ccc(OC)c(OC)c1 | inactive |
| COc1ccc2c(c1)C(NC(=O)C(F)(F)F)CC21CCCCC1 (stereo not given) | inactive |

| Compound | Potency |
| --- | --- |
| COC(=O)[C@@]1(C=C2c3ccc(OC)cc3[C@@H](OC)[C@@H]2C)[C@@H]2C=CC[C@@H]21 | inactive |
| COC(=O)CC=C[C@@H](C)[C@@H](Cc1ccccc1Br)OC | inactive |
| COc1cc2c(cc1OC)[C@@H]1O[C@](CCCCN3C(=O)c4ccccc4C3=O)(C2)OC2=C1C(=O)CC(C)(C)C2 | 478 nM (active) |
| CC(C)=CCN1C(=O)C2(CC(C)=C[C@@H](C)O2)c2c(Br)cccc21 (stereo not given in full) | inactive |
| COC(=O)CCCC1=CC2=CC(=O)C(C)(OC(=O)c3cccs3)C(=O)C2=CN1CCc1ccccn1 (stereo not given) | inactive |
| C=CCOC(=O)N[C@H](c1cccc(C(F)(F)F)c1)C(C(C)=O)C(C)=O | inactive |
| CC1=CC[C@@H](C)O[C@@]2(C1)C(=O)N(Cc1ccc(Br)cc1)c1ccccc12 | inactive |
| C#CC1(O)C(OC)=CC2C(=O)C1C(c1ccccc1)C2C (stereo not given) | inactive |
| C=CCN1c2ccccc2[C@]23C[C@@H](C(=O)OC)N(C(=O)OCC)C2=NC(C(=O)OC)=C(C(=O)OC)[C@H]13 | inactive |
| COc1cccc2c1C1(CCCCC1)CC2NC(=O)C(F)(F)F (stereo not given) | inactive |
| O=C1CCCC(C(C(=O)OCc2ccccc2)C(=O)OCc2ccccc2)C1 (stereo not given) | inactive |
| COC(=O)CC=C1c2ccccc2[C@@H](OC)[C@@H]1C | inactive |
| COC(=O)C1=C(C(=O)OC)[C@@H]2N(C)c3ccccc3[C@@]23C[C@@H](C(=O)OC)N(C(=O)NC(C)(C)C)C3=N1 | inactive |
| Cc1ccc(S(=O)(=O)NC(CCc2ccccc2)CC(=O)C(C)(C)C)cc1 (stereo not given) | inactive |
| C[C@@H]1C=CCCO[C@]12C(=O)N(CC1CC1)c1cccc(Br)c12 | inactive |
| CC(C)Nc1oc(-c2ccccc2)nc1-c1ccc(C(F)(F)F)cc1 | inactive |
| COC(=O)c1ccccc1C[C@]1(C(=O)OC)C=C[C@H](C)[C@@H](c2ccccc2)N1C(=O)C(F)(F)F | inactive |
| OC[C@H]1O[C@H](C#Cc2ccccc2)C=C[C@@H]1O | inactive |
| O=C(NN=C1C[C@@H](O)[C@H](O)[C@H]2[C@@H]3C(=O)N(C[C@@H]4CCCO4)C(=O)[C@@H]3CC[C@H]12)OCc1ccccc1 | inactive |
| CCC(=O)C[C@@H](NC(=O)OC)c1ccccc1 | inactive |

Experiment: qHTS for Inhibitors of Plasmodium falciparum (CP250) proliferation (AID 504320)
Details: P. falciparum CP250 in erythrocytes, SYBR Green DNA, 72 h; series mostly up to 6.7 µM
Procedure, shortened: as §1

| Compound | Potency |
| --- | --- |
| CCN1C(=O)[C@@H]2[C@H]3[C@H](O)[C@H](O)CC(=NOCC[C@@H]4C=C[C@H](OC(C)=O)[C@@H](COC(C)=O)O4)[C@@H]3CC[C@H]2C1=O | inactive |
| CSc1nnc2c(n1)C[C@H](c1ccccc1)[C@@H](C)[C@@H](C(=O)N1CCCC1)C2 | inactive |
| CCN(CC)CCCN=C1NC(c2cccc(C(F)(F)F)c2)C(C(=O)OC)=C(C)N1CC (stereo not given) | inactive |
| CCCCC1=CC2=CC(=O)C(C)(OC(=O)c3cnc4ccccc4n3)C(=O)C2=CO1 (stereo not given) | inactive |
| COCCN1C=C2C(=O)C(C)(OC(=O)C3CCCC3)C(=O)C(c3ccccc3)=C2C=C1CCCC(=O)OC (stereo not given) | inactive |
| C#CCCOC(=O)N1C2=NC(C(=O)OC)=C(C(=O)OC)[C@@H]3N(C)c4ccccc4[C@]23C[C@H]1C(=O)OC | inactive |
| COC(=O)[C@H]1[C@@H](c2cccc(C(F)(F)F)c2)NC(=O)N(Cc2ccccc2)[C@@H]1C | inactive |
| O=C1c2ccccc2C(=O)N1CCCC[C@]12Cc3c(ccc4ccccc34)[C@H](O1)c1c(cc(-c3ccccc3)oc1=O)O2 | 1510 nM (active) |
| COC(=O)N1C2CC3(C)C=C(C)OC1(C)C3c1ccccc12 (stereo not given) | inactive |
| CCCC[C@]12Cc3cc(C#N)ccc3[C@H](O1)c1c(c3ccccc3oc1=O)O2 | inactive |
| C=CC[C@@H]1C=C[C@H](ON=C[C@@H](C)[C@H](OCc2ccccc2)C(C)C)[C@H](CO)O1 | inactive |
| CCOC(=O)C(c1ccc(OC)c(OC)c1)C1c2ccccc2C=C(C)N1C(=O)OC (stereo not given) | inactive |
| C[C@@H]1[C@@H](c2ccccc2)Cc2nc3ccccc3nc2C[C@H]1C(=O)N1CCCC1 | inactive |
| Cc1noc(C)c1S(=O)(=O)N1CCc2nc(-c3ccccc3)c3c(c2C1)CO[C@@H](C)C3 | inactive |
| C=C(C(C)=O)C(O)c1ccc(Cl)cc1 (stereo not given) | inactive |
| COCCN1C(=O)NC(c2cccc(F)c2)C(C(=O)OC)=C1C (stereo not given) | inactive |
| C=CCOC(=O)NC(c1ccc(F)c(F)c1)C(C(=O)COC)C(=O)OC (stereo not given) | inactive |
| COCCN1C(=O)N[C@@H](c2cccc(C(F)(F)F)c2)[C@H](C(=O)OC)[C@H]1C | inactive |
| COC(=O)N(C=Cc1ccc(OC)cc1)CCc1ccc(OC)c(OC)c1 | inactive |
| COc1ccc2c(c1)C(NC(=O)C(F)(F)F)CC21CCCCC1 (stereo not given) | inactive |

| Compound | Potency |
| --- | --- |
| COC(=O)[C@@]1(C=C2c3ccc(OC)cc3[C@@H](OC)[C@@H]2C)[C@@H]2C=CC[C@@H]21 | inactive |
| COC(=O)CC=C[C@@H](C)[C@@H](Cc1ccccc1Br)OC | inactive |
| COc1cc2c(cc1OC)[C@@H]1O[C@](CCCCN3C(=O)c4ccccc4C3=O)(C2)OC2=C1C(=O)CC(C)(C)C2 | 1510 nM (active) |
| CC(C)=CCN1C(=O)C2(CC(C)=C[C@@H](C)O2)c2c(Br)cccc21 (stereo not given in full) | inactive |
| COC(=O)CCCC1=CC2=CC(=O)C(C)(OC(=O)c3cccs3)C(=O)C2=CN1CCc1ccccn1 (stereo not given) | inactive |
| C=CCOC(=O)N[C@H](c1cccc(C(F)(F)F)c1)C(C(C)=O)C(C)=O | inactive |
| CC1=CC[C@@H](C)O[C@@]2(C1)C(=O)N(Cc1ccc(Br)cc1)c1ccccc12 | inactive |
| C#CC1(O)C(OC)=CC2C(=O)C1C(c1ccccc1)C2C (stereo not given) | inactive |
| C=CCN1c2ccccc2[C@]23C[C@@H](C(=O)OC)N(C(=O)OCC)C2=NC(C(=O)OC)=C(C(=O)OC)[C@H]13 | inactive |
| COc1cccc2c1C1(CCCCC1)CC2NC(=O)C(F)(F)F (stereo not given) | inactive |
| O=C1CCCC(C(C(=O)OCc2ccccc2)C(=O)OCc2ccccc2)C1 (stereo not given) | inactive |
| COC(=O)CC=C1c2ccccc2[C@@H](OC)[C@@H]1C | inactive |
| COC(=O)C1=C(C(=O)OC)[C@@H]2N(C)c3ccccc3[C@@]23C[C@@H](C(=O)OC)N(C(=O)NC(C)(C)C)C3=N1 | inactive |
| Cc1ccc(S(=O)(=O)NC(CCc2ccccc2)CC(=O)C(C)(C)C)cc1 (stereo not given) | inactive |
| C[C@@H]1C=CCCO[C@]12C(=O)N(CC1CC1)c1cccc(Br)c12 | inactive |
| CC(C)Nc1oc(-c2ccccc2)nc1-c1ccc(C(F)(F)F)cc1 | inactive |
| COC(=O)c1ccccc1C[C@]1(C(=O)OC)C=C[C@H](C)[C@@H](c2ccccc2)N1C(=O)C(F)(F)F | inactive |
| OC[C@H]1O[C@H](C#Cc2ccccc2)C=C[C@@H]1O | inactive |
| O=C(NN=C1C[C@@H](O)[C@H](O)[C@H]2[C@@H]3C(=O)N(C[C@@H]4CCCO4)C(=O)[C@@H]3CC[C@H]12)OCc1ccccc1 | inactive |
| CCC(=O)C[C@@H](NC(=O)OC)c1ccccc1 | inactive |
